# According to the supplement of paper PMC6555819:
# How the values were obtained:
# Experiment in all cases: PBM binding z-score (relative to random genomic background probes); higher = stronger binding; sequences stand for … in GC…GCGATTGACAGCGTAGAATGAAGG
# [1] = system: PPARg:RXRa DBDmut IVT, anti-RXR (DBD mutation: RXRa K156A/R161A, NR concentration 270 nM, RXRa partner concentration 90 nM)
# Procedure, shortened: (§1)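 For binding z-scores, the reference was random background probes on custom Agilent 4×180K protein-binding microarrays. These arrays were incubated 1 h with ligand-free nuclear receptor dimers in PBS pH 7.4, 2% milk, 0.02% Triton X-100, 1 mM DTT, 0.2 mg/mL BSA and 0.4 mg/ml salmon testes DNA. Fluorescence was scanned after antibody detection of each partner (one per run) and regression-normalized.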
# [2] = system: PPARg:RXRa IVT, anti-PPARg (NR concentration 270 nM, RXRa partner concentration 90 nM)
# Procedure, shortened: as §1
# [3] = system: PPARg DBDmut:RXRa IVT, anti-PPARg (DBD mutation: PPARg1 K132A/R137A, NR concentration 270 nM, RXRa partner concentration 90 nM)
# Procedure, shortened: as §1
# [4] = system: PPARg DBDmut IVT, anti-PPARg (DBD mutation: PPARg1 K132A/R137A, NR concentration 270 nM)
# Procedure, shortened: as §1
# [5] = system: PPARg homodimer (NR concentration 180 nM)
# Procedure, shortened: as §1
# [6] = system: PXR:RXRa (NR concentration 270 nM, RXRa partner concentration 90 nM)
# Procedure, shortened: as §1
# [7] = system: PXR homodimer (NR concentration 270 nM)
# Procedure, shortened: as §1
# [8] = system: RARa:RXR (NR concentration 270 nM, RXRa partner concentration 90 nM)
# Procedure, shortened: as §1
# [9] = system: RARa homodimer (NR concentration 270 nM)
# Procedure, shortened: as §1
# [10] = system: RARb:RXRa (NR concentration 270 nM, RXRa partner concentration 90 nM)
# Procedure, shortened: as §1
# [11] = system: RARb homodimer (NR concentration 270 nM)
# Procedure, shortened: as §1
# [12] = system: RARg:RXRa (NR concentration 270 nM, RXRa partner concentration 90 nM)
# Procedure, shortened: as §1
# [13] = system: RARg homodimer (NR concentration 270 nM)
# Procedure, shortened: as §1
# [14] = system: RXRa DBDmut IVT, anti-RXR (DBD mutation: RXRa K156A/R161A, NR concentration 90 nM)
# Procedure, shortened: as §1
# [15] = system: RXRa homodimer (NR concentration 180 nM)
# Procedure, shortened: as §1
# [16] = system: THRa:RXRa (NR concentration 90 nM, RXRa partner concentration 90 nM)
# Procedure, shortened: as §1
# [17] = system: THRa homodimer (NR concentration 90 nM)
# Procedure, shortened: as §1
# [18] = system: VDR homodimer (NR concentration 270 nM)
# Procedure, shortened: as §1
Sequence,PBM binding z-score [1],PBM binding z-score [2],PBM binding z-score [3],PBM binding z-score [4],PBM binding z-score [5],PBM binding z-score [6],PBM binding z-score [7],PBM binding z-score [8],PBM binding z-score [9],PBM binding z-score [10],PBM binding z-score [11],PBM binding z-score [12],PBM binding z-score [13],PBM binding z-score [14],PBM binding z-score [15],PBM binding z-score [16],PBM binding z-score [17],PBM binding z-score [18]
ATATGTAGGTTATCGGGTCATTGAGTTTGCGCAT,7.71,7.5,3.11,1.9,2.89,4.55,10.5,3.82,1.41,2.86,3.16,3.43,2.61,1.94,3.51,3.42,2.76,5.54
ACATGTAGGTTATCGGGTCATTCAGTTTGCGCAT,6.89,6.82,3.46,3.12,5.01,4.02,6.61,3.88,2.25,2.61,3.23,3.35,2.41,1.87,3.6,3.32,3.05,4.06
CGAACGAGGGCATGAGTTGATAGTAAATGCCGAT,3.01,1.98,-0.123,0.201,-0.00807,0.636,0.316,0.644,-0.245,1.94,0.956,1.48,1.7,2.41,1.09,1.33,-0.0333,1.98
TCCCGGAGGACACGAAAGGTCAGAGCTCGACATC,1.58,1.17,-0.696,-0.402,2.86,3.87,0.5,4.24,1.11,4.25,4.78,4.89,5.23,0.811,3.89,3.88,1.31,0.948
CGAATTAGGTCAAGGACAGTGAATCTCCGCACGC,8.12,8.06,3.79,1.82,1.89,1.28,0.205,2.79,0.19,4.18,3.29,3.94,4.46,1.46,2.97,3.53,2.81,0.373
TCTTGTAGATCAACAGAAGGTTAAGAAAGATCGA,2.05,0.787,0.882,0.062,-0.0281,0.812,0.0567,0.954,-0.338,0.701,0.688,0.942,0.329,0.67,1.02,0.733,-0.701,-0.188
CGAACTAGGTCATTGACAGGACAGTGAGTAGTAA,8.17,8.32,0.587,2.61,1.63,1.38,0.241,2.09,0.277,3.6,2.57,4.39,4.12,2.41,2.42,2.81,0.505,0.794
TCATATAGGTAATACACGTGAAAGTCGGCATCTA,3.9,2.2,1.1,1.42,1.33,0.683,0.547,0.919,1.56,0.414,0.355,0.577,0.604,1.92,0.939,0.156,-0.0139,0.589
ACTAACAGGCCAAGTTTGGGTCACTCAAACAAAG,0.131,0.999,-0.122,0.374,0.38,0.912,-0.269,1.75,-0.388,2.11,2.55,2.88,2.24,0.278,0.882,2.73,1.26,0.351
GCAAATAGGTAATACAAGGTGAAAGTCCGATTGT,3.46,2.55,0.642,0.68,0.192,0.778,0.202,1.44,0.308,0.635,0.898,0.546,0.597,0.463,0.951,4.22,0.778,-0.442
TCGAGTAGGTTACCAATGGGGCATTAAGCTTTCT,2.97,2.74,-0.388,-0.404,-0.656,-0.325,-1.08,0.0202,-1.28,0.864,0.561,0.966,0.213,0.338,0.336,-0.0215,-0.627,-0.636
GGAATGAGGGCATTCGAGTTGATAGCATGGCGAT,4.4,3.1,1.13,-0.209,0.811,4.13,1.54,1.44,-0.137,1.72,0.662,1.15,1.22,3.43,0.995,3.3,0.191,3.8
TCGATTAGGTTAGTCGGGGCATTCAGCCAACATA,2.2,0.996,0.0217,-0.0761,0.302,0.39,0.0297,0.45,-0.0114,0.705,0.609,0.149,0.141,1.32,0.147,1.4,0.446,0.465
CAAACTAGGACACCGGAAGGTCAAAGTCCGCATG,6.39,6.49,2.4,2.63,2.78,3.89,1.68,4.36,1.36,3.59,4.14,4.12,3.83,0.721,3.58,3.71,2.1,2.92
TCATATAGGTAAAGGTGAAAATCGAACGATATGA,3.76,4.08,1.54,1.02,0.818,0.873,0.241,1.5,0.976,1.73,0.939,1.56,1.28,0.781,1.98,0.991,-0.415,-0.256
